Cardio protect = protects H9c2 cardiomyocytes from peroxide injury | AID 588492 | 360,000 compounds, 0.63% hits | protection from H2O2 cell death, % at 20 µM | H2O2 injury protection, ATPLite, 2 h;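 active = compounds giving at least 50% protection of heart cells from peroxide-induced death in the single-dose screen, raw or plate-pattern-corrected value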;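 also: 0% = DMSO wells with peroxide and 100% = DMSO wells without peroxide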
ALR inh = human ALR oxidase inhibition via reduced H2O2; P55789; purified ALR, DTT oxidation, H2O2 HRP-luminol luminescence; inhibition, % (concentration not given with the values); 290,000 compounds, 3.8% hits;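 active = mean replicate inhibition above about 79%, with every replicate also reaching it, limit read from the data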
Target sequence (P55789 whole entry, looked up): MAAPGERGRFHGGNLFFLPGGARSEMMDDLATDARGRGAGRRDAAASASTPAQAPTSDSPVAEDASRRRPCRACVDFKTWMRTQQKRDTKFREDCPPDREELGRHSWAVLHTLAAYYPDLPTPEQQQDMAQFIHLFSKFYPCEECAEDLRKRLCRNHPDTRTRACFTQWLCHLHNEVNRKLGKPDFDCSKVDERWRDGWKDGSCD
NTR1 agonist = NTR1 (human) agonism. P30989. NTR1-U2OS beta-arrestin-GFP spot imaging, agonist mode. activation, % at 20 µM. 330,000 compounds, 0.17% hits;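 active = activation at or above 40% of the spot to cytoplasm intensity ratio, with at least 20 cells analyzed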;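 also: 0% = DMSO without peptide and 100% = 100 nM NTR1 peptide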
UBC9 SUMO inh = SUMOylation inhibition; P63279; HTRF SUMOylation assay, SAE1/SAE2 + UBC9, in vitro; inhibition, % at 35 µM; 290,000 compounds, 0.36% hits; in the data active = inhibition above about 50%, passing the limit was not always enough
Target sequence (P63279 whole entry, looked up): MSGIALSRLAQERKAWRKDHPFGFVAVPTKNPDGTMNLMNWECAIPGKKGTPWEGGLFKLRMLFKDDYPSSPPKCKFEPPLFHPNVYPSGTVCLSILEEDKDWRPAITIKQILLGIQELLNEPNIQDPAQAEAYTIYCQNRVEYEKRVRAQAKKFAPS
* marks the source's active call; other numbers are inactive results; ? = inconclusive; . = no result shown. Hits are enriched below; roughly 3.9% of the tested compounds scored in any of these assays.

SMILES | Cardio protect | ALR inh | NTR1 agonist | UBC9 SUMO inh
Nc1ncc(Br)cc1S(=O)(=O)NCCC(=O)N1CCN(c2ccccc2)CC1 | 1 | 96* | -1 | .
CCOC(=O)c1ccc(NC(=O)CSc2nc(C)cc(=O)[nH]2)cc1 | 17 | 99* | 0 | 28
CC1Cc2nc(SCC(=O)N3CCN(c4ccccc4)CC3)n(CCc3ccccc3)c(=O)c2S1 (stereo not given) | 40 | . | 5 | 14
CCOC(=O)c1ccc(CC(=O)c2ccc(O)cc2O)o1 | 13 | 26 | 1 | 21
Cc1ccc(NC2c3ccccc3C(=O)N2CCN2CCOCC2)cc1 (stereo not given) | 2 | 98* | 3 | 17
CSc1nsc(SCC(=O)Nc2ccc3c(c2)OCCO3)n1 | -7 | 98* | 2 | -1
OC(CN1CCN(c2ccc(F)cc2)CC1)c1ccc(Cl)cc1 (stereo not given) | 2 | . | 0 | -11
Cc1cc(NC(=O)C2CCCC2)n(-c2nc3ccccc3[nH]2)n1 | 2 | -14 | 10 | -6
O=C(Nc1ccc(N2CCOCC2)cc1N1CCOCC1)c1ccc(Br)cc1 | 5 | -9 | 0 | -5
CC(=O)Nc1ccc(S(=O)(=O)N(c2cccnc2)S(=O)(=O)c2ccc(NC(C)=O)cc2)cc1 | 37 | -15 | 0 | -9
c1ccc(CN2CCN(c3ncnc4c3[nH]c3ccccc34)CC2)cc1 | -26 | 95* | 20 | -6
COc1cccc(-c2nc(CS(=O)CC(=O)NCc3ccc4c(c3)OCO4)c(C)o2)c1 (stereo not given) | -1 | 99* | 0 | 13
CC(=O)Nc1cccc(-c2ccnc3c2CC(C)(C(=O)Nc2cccc(OC(F)(F)F)c2)O3)c1 (stereo not given) | 11 | . | . | .
COCCn1c(N)c(C#N)c2nc3ccccc3nc21 | -4 | -13 | 3 | 81*
CN(C)c1ccc(C2CC(=O)OC3=C2C(=O)CC(C)(C)C3)cc1 (stereo not given) | 7 | 99* | -2 | 12
COc1cc(/C=C/C(=O)Nc2ccc(C(C)=O)cc2)cc(OC)c1OC | 10 | -6 | 1 | 9
Cc1n[nH]c(C)c1S(=O)(=O)N(CC(=O)NC1CCCC1)c1ccc(C(C)C)cc1 | 8 | 81* | 2 | 10
O=C(CCc1nc2ccccc2c(=O)[nH]1)NCCN1C(=O)S/C(=C\c2ccccc2Cl)C1=O | 40 | 0 | 3 | .
Cc1ccc2nc(SCC(=O)Nc3ccc(F)c([N+](=O)[O-])c3)[nH]c2c1 | 0 | . | 0 | 4
CCOC(=O)NC(=O)/C(C#N)=N\Nc1cccc(OC)c1 | -1 | 98* | 0 | -6
Cn1cccc1CC(=O)N/N=C/C=C/c1ccco1 | 3 | -57 | 1 | 80*
Cc1cc(C)nc(NS(=O)(=O)c2ccc(NC(=O)COc3ccccc3)cc2)n1 | -2 | 99* | 1 | 25
COc1ccc(Nc2c3ccccc3nc3ccccc23)cc1 | -14 | 100* | 8 | 3
CC(=O)C(Sc1nccc(-c2cccs2)n1)C(C)=O | 3 | 98* | -1 | -4
CCOc1ccc2[nH]c(C)c(CN(C)C)c(=O)c2c1 | 2 | -3 | 0 | 30
SMILES | Cardio protect | ALR inh | NTR1 agonist | UBC9 SUMO inh
COc1cc2sc3cc(NCc4ccc5c(c4)OCO5)ccc3c(=O)c2cc1OC | 10 | 0 | 1 | .
Cc1nc(SCC(=O)Nc2nccs2)c(C#N)c(C)c1C | -18 | -6 | 1 | .
O=S(=O)(c1ccc(F)cc1)N1CCN(Cc2cc3c(cc2Br)OCCO3)CC1 | -7 | -2 | 4 | .
CC(=O)c1cccc(-n2c(CCC(=O)O)ccc2-c2cccs2)c1 | -7 | 89* | 0 | 14
COCCN(C(=O)CSc1ccc2c(c1)OCCO2)c1c(N)n(CC(C)C)c(=O)[nH]c1=O | 4 | 94* | 2 | .
CCCCCOc1ccc(Br)cc1CSC(=N)N | -11 | . | . | 6
Cc1ccc(C(=O)Sc2cccccc2=O)cc1 | 23 | 99* | 25 | -10
COc1ccc(OCc2nnc(SCC(=O)Nc3cccc(C(C)=O)c3)o2)cc1 | 1 | 99* | -1 | .
O=[N+]([O-])c1ccc(-c2c[nH]c(=S)[nH]2)cc1 | 3 | 98* | 0 | -2
O=C(O)CCc1nnc(SCC(=O)Nc2ccc(Br)cc2)[nH]c1=O | 5 | 27 | 0 | 0
O=C(O)/C=C\C(=O)Nc1ccccc1C#Cc1ccccc1 | 6 | ? | 2 | 13

Bioassay records: PubChem, several laboratories
